Most compounds without a hit are left out; they make up all but 0.4% or so of the library.
AID504770: growth inhibitors of E. coli YBA685 in a screen for V. cholerae RctB (chromosome II replication) inhibitors; E. coli YBA685 rctB-dependent plasmid, OD600 growth, 3 h; stronger effect = lower value; z-score (test concentration not listed); 130,000 tested, 0.27% active; AID 504770; in the data active = z-score below about -2, passing the limit was not always enough
CapD inh: CapD enzyme inhibition. purified CapD enzyme, fluorescence intensity read-out; stronger effect = lower value. z-score (no concentration beside the values). 140,000 tested, 0.23% active; in the data active = z-score mostly below about -2.9, no sharp cut-off; inactive = mostly above about -1.9
An asterisk follows results filed as active; i = inactive; / = no result given.

SMILES | AID504770 | CapD inh
O=c1c(-c2ccc(Oc3ccccc3)cc2)[n+]([O-])c2ccccc2n1O | 0.2 | 2.2
NC1=NC(=Nc2ccccc2)c2ccccc21 | 0 | -1.1
O=C(O)c1ccc(Br)c(C(=O)O)c1 | -0.5 | -0.28
CCOC(=O)N1CCC(NC(=O)CNC(=O)c2ccco2)CC1 | -2.7* | -0.15
N#Cc1ccc(CSc2nc3ncccc3c(=O)n2Cc2ccccc2)cc1 | -0.35 | -6.5*
CC(=O)/C(=C/Nc1ccc(I)cc1)c1ccccc1 | / | -1.3
CCc1cccc(NC(=O)CN(C2=NC3CS(=O)(=O)CC3S2)c2cccc(C)c2)c1 (centres undefined) | -2.5* | -1.3
O=c1oc2cc(O)ccc2cc1-c1nnc(NCc2ccccc2)s1 | / | 1.5
O=C(Cn1c(=S)[nH]c2ccccc21)c1ccc(-c2ccccc2)cc1 | 1.9 | 0.53
Oc1c(Br)cc(Br)c2cccnc12 | -0.35 | 0.27
COC(=O)c1c(COC(=O)c2ccc(Br)o2)nc2ccccc2c1C | -0.5 | /
CN(C(=S)NCc1ccc2c(c1)OCO2)C1CCS(=O)(=O)C1 (centres undefined) | -0.6 | /
O=C(O)c1cc(C=Nc2ccc(S(=O)(=O)NC3NC=CS3)cc2)c2c(c1)COCO2 (centres undefined) | 1.6 | -5.2*
CN/C=C/C(=O)C(F)(F)F | 0.7 | /
O=C1NC(=O)C(=Cc2ccc(Cl)cc2)C(=O)N1 | / | 0.87
N#Cc1cc2c(nc1SCC(=O)O)CCC2 | -2.4* | 6.3
CC(C(=O)O)N1C(=O)/C(=C/c2ccco2)SC1=S (centres undefined) | -0.15 | /
O=C1COc2ccccc2N1C(=O)c1ccc(Cl)cc1 | -0.5 | -4.1*
N#Cc1c(=O)n(O)c2ccccc2[n+]1[O-] | -4.3* | -1.1
CC(C)(C)c1cc(CCC#N)cc(C(C)(C)C)c1O | 0.15 | 0.14
O=C1CC(n2nc(-c3ccccc3)n(-c3ccccc3)c2=S)C2COC1O2 (centres undefined) | / | -0.28
CC(=O)N(C(C)=O)c1ncnc2sc3c(c12)CCCC3 | 1.9 | -5.4*
CCOC(=O)c1c(C)[nH]c(C)c1C(=O)COC(=O)CCC1CCCC1 | 0.1 | /
Cc1[nH]n(-c2ccccc2)c(=O)c1/C=N/NC(=O)c1ccccc1 | 0 | /
CC1(C)N([O-])c2ccccc2[N+]1=O | -4* | -0.28
SMILES | AID504770 | CapD inh
CCc1nnc2sc(-c3ccccc3N)nn12 | 0.65 | /
O=C(c1ccc(F)cc1)c1cc2ccc(O)cc2oc1=O | 1.1 | -6.4*
Cc1cccc(NC(=O)CN(C2=NC3CS(=O)(=O)CC3S2)c2ccccc2)c1 (centres undefined) | 0.7 | -1.3
C1N2CN3CN1CN(C2)C3 | -0.3 | 0.64
O=C(Nc1cccnc1)c1cccc(S(=O)(=O)NCc2cccnc2)c1 | 0.35 | /
Cc1cc(C(=O)COC(=O)C2CC(=O)N(Cc3ccccc3)C2)c(C)n1Cc1cccs1 (centres undefined) | -0.4 | /
Cc1noc(/C=C/N(C)C)c1S(=O)(=O)NCCN1CCC(Cc2ccccc2)CC1 | -0.45 | -2.5
COc1ccccc1NC(=O)Nc1ccccc1C(=O)N1CCC(c2nc(-c3ccncc3)no2)CC1 | / | 0.04
CCN1CSC(=S)N(Cc2ccccc2)C1 | -2.9* | 0.53
O=c1c(=Nc2ccccc2O)c(=O)c2ccccc12 | -0.9 | -0.22
CC1(C)CC(=O)/C(=N/Nc2ccccc2)CO1 | -0.8 | -4*
CC(=O)Oc1ccc(N(C(C)=O)S(=O)(=O)c2cccs2)cc1 | 0.15 | -2.7
CCOC(=O)c1c(OCCOC(=O)c2ccc(Cl)cc2Cl)noc1N | / | -0.38
Clc1cc2c(c3ncccc13)OCN(CCc1ccccc1)C2 | -2.5 | /
CC1CCN(C(c2ccncc2)c2ccc3cccnc3c2O)CC1 (centres undefined) | 0.05 | /
CCN(CC)C(=O)Oc1cc(COC)nc(-c2ccccc2)n1 | -3* | -0.43
CCCCC1(C)OC(=O)C(=Cc2ccc(Br)o2)C(=O)O1 (centres undefined) | -0.35 | -4.4*
N#Cc1cc(-c2ccc(Cl)cc2)no1 | -2.5* | /
Nc1nc2ccccc2n1Cc1ccc(Cl)cc1 | -1.4 | 0.005
O=C1CSC(=S)N1/N=C/c1cccnc1 | -0.4 | -4*
NC(=O)C1CN(C(=O)Cn2ccc(C(F)(F)F)n2)c2ccccc2O1 (centres undefined) | -0.25 | /
CCO/C=C1\SC(=S)N(c2ccc(Cl)cc2)C1=O | 0.85 | 0.45
COc1cccc(OCC(=O)Nc2ccc(OC(C)=O)cc2C(=O)O)c1 | -1.1 | -10*
O=C1NC(=O)N(c2ccc(F)cc2)C(=O)/C1=C/c1ccc(-c2ccccc2C(=O)O)o1 | / | 6.3
O=[n+]1c2c(n([O-])c3ccccc31)CCC2 | -3.3* | -1.2
SMILES | AID504770 | CapD inh
COc1ccc(CCNS(=O)(=O)c2cc(C(=O)O)ccc2Cl)cc1OC | 0.05 | /
COc1cc(/C=C2/N=C(SCC(=O)c3ccccc3)N(c3ccccc3)C2=O)ccc1O | 0.15 | i
O=C1CSCC(=O)N1c1ccc(Cl)cc1 | -0.7 | -0.47
CCCn1c(N)c(C(=O)CSc2nnc(Nc3cccc(OC)c3)s2)c(=O)n(C)c1=O | -0.3 | /
CCCCn1c(N)c(N(C)C(=O)CSc2nnc(C)n2-c2ccccc2OC)c(=O)[nH]c1=O | -0.8 | /
N#C/C(=C\c1ccco1)C(=O)C1CC1 | -1.1 | -4.3*
COC(CNC(=O)c1ccc(/C=C2/Sc3ccccc3N(Cc3cccc(C)c3)C2=O)cc1)OC | 0 | 0.07
CCOC(=O)c1c(N2C(=O)CCC2=O)sc2c1CCCC2 | 0.9 | 1.7
COc1ccc(C2CC(c3ccc4ccccc4c3)=NN2C(=O)Cn2cnnc2C#N)cc1 (centres undefined) | -1.4 | /
CC(Sc1ncnc2sc3c(c12)CCCC3)C(=O)O (centres undefined) | -3.4* | 1.8
CCOc1cc(C=C2C(=O)NC(=O)NC2=O)cc(Br)c1OCCOc1ccccc1OC | / | -0.68
Clc1ccc(CSC2=NCCN2)cc1 | / | 0.39
CC(=O)Oc1ccccc1-n1c(C)nc(=O)c(-c2ccccc2)c1C | -4.5* | 0.19
O=C1CCCC2=C1C(c1ccncc1)Nc1ccccc1N2 (centres undefined) | 1.1 | -1.7
O=C(O)C1Nc2ccccc2C2C=CCC12 (centres undefined) | 0.35 | -8.8*
Cc1nc2ccc(CCO)cc2s1 | -0.7 | -0.18
COC(CN(C)C(=O)c1ccc2c(c1)NC(=O)c1ccccc1S2)OC | -1.2 | -6*

High-throughput results (PubChem)
